PubChem BioAssay (NCI)
The panel holds about 83,000 compounds, 20% with a hit somewhere; the sample as a whole holds those more often.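 The endpoint reported here, percent growth, reads 100 for growth as untreated, 0 for no net growth and -100 for all cells dead.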 The source made the active and inactive calls. The calls were made as follows: active = growth percent below 10; inactive = the rest.

Assays:
Assay in all cases: NCI-60 one-dose screen, 48 h (100 = growth as untreated, 0 = no growth, -100 = all killed)
Conditions in all cases: 10 µM unless noted
HCT-15 colon = tested on: HCT-15 colon
HT29 colon = tested on: HT29 colon
SNB-75 CNS = tested on: SNB-75 CNS
SNB-19 CNS = tested on: SNB-19 CNS
U251 CNS = tested on: U251 CNS
PC-3 prostate = tested on: PC-3 prostate
SK-MEL-5 melanoma = tested on: SK-MEL-5 melanoma
UACC-62 melanoma = tested on: UACC-62 melanoma
LOX IMVI melanoma = tested on: LOX IMVI melanoma
SK-MEL-28 melanoma = tested on: SK-MEL-28 melanoma

Measured: growth

COc1ccc2[nH]c(=O)c(/C=C/C(=O)c3ccccc3OC)cc2c1
active: HT29 colon 7.17% | SNB-75 CNS -11.5% | U251 CNS 5.14%
inactive: HCT-15 colon 11.3% | SNB-19 CNS 17% | PC-3 prostate 22.1% | SK-MEL-5 melanoma 25.2% | UACC-62 melanoma 25.7% | LOX IMVI melanoma 10.2% | SK-MEL-28 melanoma 50.5%

O=c1c2ccccc2oc2ccc(OCCCCCN3CCCCCC3)cc12
inactive: HCT-15 colon 33.1% | HT29 colon 12.9% | SNB-75 CNS 77.1% | SNB-19 CNS 84% | U251 CNS 60.3% | PC-3 prostate 80.7% | LOX IMVI melanoma 49.8% | SK-MEL-28 melanoma 86.3%
active: SK-MEL-5 melanoma -35.2% | UACC-62 melanoma 2.08%

N#Cc1nc(-c2ccccc2)oc1S(=O)(=O)NCC(c1ccc(Cl)cc1)N1CCCCC1 (stereo not given)
inactive: HCT-15 colon 35.3% | HT29 colon 25.1% | SNB-75 CNS 94% | SNB-19 CNS 88.1% | U251 CNS 74.1% | PC-3 prostate 78.9% | SK-MEL-5 melanoma 73.8% | UACC-62 melanoma 80.2% | LOX IMVI melanoma 21.9% | SK-MEL-28 melanoma 96.3%

CC(=O)[C@@H]1CC[C@]2(C(=O)O)CC[C@]3(C)[C@H](CC[C@@H]4[C@@]5(C)Cc6c([nH]c7ccccc67)C(C)(C)[C@@H]5CC[C@]43C)[C@@H]12
inactive: HCT-15 colon 44.3% | HT29 colon 68.6% | SNB-75 CNS 94.7% | SNB-19 CNS 70.2% | U251 CNS 45% | PC-3 prostate 40.7% | SK-MEL-5 melanoma 71.8% | UACC-62 melanoma 67.9% | LOX IMVI melanoma 50.1% | SK-MEL-28 melanoma 78.5%

Cc1ccccc1NC(=O)c1sc2nc(C)c(C(C)O)cc2c1N (stereo not given)
inactive: HCT-15 colon 35.3% | SNB-75 CNS 53.9% | SNB-19 CNS 32.5% | U251 CNS 28.8% | PC-3 prostate 60.9% | SK-MEL-5 melanoma 31.4% | UACC-62 melanoma 25.5% | LOX IMVI melanoma 44.2% | SK-MEL-28 melanoma 67.2%
active: HT29 colon 3.12%

C=C1C(=O)O[C@H]2[C@H]1CC/C(COC(=O)CCC(=O)OC/C1=C/CC[C@@]3(C)O[C@H]3[C@H]3OC(=O)C(=C)[C@@H]3CC1)=C\CC[C@@]1(C)O[C@@H]21
inactive: HT29 colon 27.2% | SNB-75 CNS 76.5% | SNB-19 CNS 94.3% | U251 CNS 72.9% | PC-3 prostate 60% | SK-MEL-5 melanoma 61.4% | UACC-62 melanoma 13.2% | LOX IMVI melanoma 26.2%
active: HCT-15 colon 0.631% | SK-MEL-28 melanoma 4.61%

CCSc1nc(Cl)c(C#N)c(-c2ccc(F)cc2)n1
inactive: HCT-15 colon 88.1% | HT29 colon 92.6% | SNB-75 CNS 80.3% | SNB-19 CNS 92.7% | U251 CNS 91.6% | PC-3 prostate 98.9% | SK-MEL-5 melanoma 97.1% | UACC-62 melanoma 93.4% | LOX IMVI melanoma 87.1% | SK-MEL-28 melanoma 101%

COC(=O)c1nc(-c2ccccc2)oc1S(=O)(=O)n1nc(-c2ccccc2)cc1N
inactive: HCT-15 colon 63.6% | HT29 colon 43.1% | SNB-75 CNS 93.4% | SNB-19 CNS 101% | U251 CNS 97% | PC-3 prostate 102% | SK-MEL-5 melanoma 94.7% | UACC-62 melanoma 95.2% | LOX IMVI melanoma 72.3% | SK-MEL-28 melanoma 89.6%

CC(/C=C/c1ccccc1)=N/NC(=O)c1ccncc1
inactive: HCT-15 colon 100% | HT29 colon 108% | SNB-75 CNS 97.7% | SNB-19 CNS 102% | U251 CNS 98.3% | PC-3 prostate 92.5% | SK-MEL-5 melanoma 100% | UACC-62 melanoma 94.1% | LOX IMVI melanoma 99.5% | SK-MEL-28 melanoma 118%

CC1(C)CC[C@]2(c3nnc(-c4ccncc4)o3)CC[C@]3(C)C(=CC[C@@H]4[C@@]5(C)CCC(=O)C(C)(C)[C@@H]5CC[C@]43C)[C@@H]2C1
inactive: HCT-15 colon 71.8% | HT29 colon 77.5% | SNB-75 CNS 88.7% | SNB-19 CNS 78.7% | U251 CNS 76.9% | PC-3 prostate 47.5% | SK-MEL-5 melanoma 74.3% | UACC-62 melanoma 67.3% | LOX IMVI melanoma 72.2% | SK-MEL-28 melanoma 83.5%

COc1ccc(Sc2[nH]c(C(C)=O)c3ccccc23)cc1
inactive: HCT-15 colon 53.9% | HT29 colon 47.6% | SNB-75 CNS 48.1% | SNB-19 CNS 67.1% | U251 CNS 76% | PC-3 prostate 52.1% | SK-MEL-5 melanoma 45.1% | UACC-62 melanoma 47.1% | LOX IMVI melanoma 71.9% | SK-MEL-28 melanoma 84.1%

COc1ccc2c(c1)C1(C(=O)N2)C(C#N)=C(c2ccccc2)Nc2c1c(-c1ccccc1)nn2-c1ccccc1 (stereo not given)
inactive: HCT-15 colon 85% | HT29 colon 43% | SNB-75 CNS 33.8% | SNB-19 CNS 59.7% | SK-MEL-5 melanoma 58.6% | UACC-62 melanoma 85.1% | LOX IMVI melanoma 52.7% | SK-MEL-28 melanoma 42.9%
active: U251 CNS 9.08% | PC-3 prostate 7.28%

CC(C)(C)c1nn(-c2ccccc2)c2c1COCN2Cc1ccc(Cl)cc1
inactive: HCT-15 colon 96% | HT29 colon 65.7% | SNB-75 CNS 95.1% | SNB-19 CNS 92.4% | U251 CNS 90.3% | PC-3 prostate 63.6% | SK-MEL-5 melanoma 82.2% | UACC-62 melanoma 72.8% | LOX IMVI melanoma 85% | SK-MEL-28 melanoma 100%

CC(=O)OCC1OC(OC2C(COC(C)=O)OC(OCCC[S-])C(OC(C)=O)C2OC(C)=O)C(OC(C)=O)C(OC(C)=O)C1OC(C)=O.[Au+].c1ccc(CN2[CH-]N(Cc3ccccc3)C(c3ccccc3)=C2c2ccccc2)cc1 (stereo not given)
active: U251 CNS 5.17% | SK-MEL-5 melanoma -12.6%
inactive: HCT-15 colon 25.6% | HT29 colon 15.7% | SNB-75 CNS 45.5% | SNB-19 CNS 23.2% | PC-3 prostate 17.7% | UACC-62 melanoma 13.4% | LOX IMVI melanoma 11.3% | SK-MEL-28 melanoma 28.4%

O=C(Nc1ccc(S(=O)(=O)NC2CCCCCC2)cc1)C(c1ccccc1)S(=O)(=O)c1ccc(F)cc1 (stereo not given)
inactive: SNB-19 CNS 26.2% | U251 CNS 12.6%
active: HCT-15 colon 2.74% | HT29 colon -14.1% | SNB-75 CNS 3.64% | PC-3 prostate 7.69% | SK-MEL-5 melanoma -36.4% | UACC-62 melanoma -9.75% | LOX IMVI melanoma 5.06% | SK-MEL-28 melanoma 1.46%

N#Cc1c(-c2ccc(F)cc2)c(C#N)c2c(C#N)c(N)nn2c1N
inactive: HCT-15 colon 106% | HT29 colon 98.7% | SNB-75 CNS 87.8% | SNB-19 CNS 108% | U251 CNS 94.7% | PC-3 prostate 77.4% | SK-MEL-5 melanoma 96.8% | UACC-62 melanoma 105% | LOX IMVI melanoma 89.9% | SK-MEL-28 melanoma 111%

CC(=O)ON1CCCC(P(=O)(OCOC(=O)C(C)(C)C)OCOC(=O)C(C)(C)C)C1=O (stereo not given)
active: HCT-15 colon 3.57% | HT29 colon -4.49% | SNB-19 CNS -7.66% | U251 CNS -8.95% | SK-MEL-5 melanoma -55.7% | UACC-62 melanoma -64.7% | LOX IMVI melanoma 9.18% | SK-MEL-28 melanoma -46.9%
inactive: SNB-75 CNS 25.4% | PC-3 prostate 17.7%

Nc1c(C(=O)Nc2ccccn2)sc2nc3c(cc12)CCCC3
inactive: HCT-15 colon 27.4% | HT29 colon 21.7% | SNB-75 CNS 38.1% | SNB-19 CNS 45.7% | U251 CNS 33.2% | PC-3 prostate 64.9% | SK-MEL-5 melanoma 26.3% | UACC-62 melanoma 41.2% | LOX IMVI melanoma 41.5% | SK-MEL-28 melanoma 64.8%

CCOC(=O)c1c(-c2ccc(O)cc2)c(C#N)c2c(C#N)c(N)nn2c1N
inactive: HCT-15 colon 76% | HT29 colon 43% | SNB-75 CNS 65.7% | SNB-19 CNS 74.8% | U251 CNS 63.3% | PC-3 prostate 68.9% | SK-MEL-5 melanoma 52.9% | UACC-62 melanoma 36.9% | LOX IMVI melanoma 55.2% | SK-MEL-28 melanoma 68.6%

Nc1c(C(=O)c2ccccc2)sc2nc(-c3cc4ccccc4o3)cc(-c3ccc(Cl)cc3)c12
inactive: HCT-15 colon 86.4% | HT29 colon 106% | SNB-75 CNS 92.3% | SNB-19 CNS 111% | U251 CNS 90% | PC-3 prostate 87.5% | SK-MEL-5 melanoma 97.8% | UACC-62 melanoma 102% | LOX IMVI melanoma 86.5% | SK-MEL-28 melanoma 120%

O=C1Nc2ccccc2C12C=C(c1ccccc1)Nc1c2c(-c2ccccc2)nn1-c1ccccc1 (stereo not given)
inactive: HCT-15 colon 53.4% | HT29 colon 46.1% | SNB-75 CNS 71% | SNB-19 CNS 64.3% | U251 CNS 41.6% | PC-3 prostate 32.2% | SK-MEL-5 melanoma 68.4% | UACC-62 melanoma 91.9% | LOX IMVI melanoma 65.2% | SK-MEL-28 melanoma 82.2%

Cc1c(Cl)cccc1NC(=O)c1sc2nc3c(cc2c1N)CCCCCC3
inactive: HCT-15 colon 24.1% | SNB-19 CNS 29.1% | U251 CNS 15.7% | PC-3 prostate 32.9% | SK-MEL-5 melanoma 28.7% | LOX IMVI melanoma 40.8% | SK-MEL-28 melanoma 58.7%
active: HT29 colon -10.3% | SNB-75 CNS -6.81%

O=C(Nc1cccc(-c2cccc(F)c2)c1)C1CCN(Cc2cccc3cccnc23)CC1
inactive: HCT-15 colon 19.5% | SNB-75 CNS 53.6% | SNB-19 CNS 77% | U251 CNS 44.4% | PC-3 prostate 51.1% | SK-MEL-5 melanoma 35.2%
active: HT29 colon 0.443% | LOX IMVI melanoma 3.29% | SK-MEL-28 melanoma -40.2%

COc1cc(/C=C/CO)cc(OC)c1O[C@@H]1O[C@H](CO)[C@@H](O)[C@H](O)[C@H]1O
inactive: HCT-15 colon 101% | HT29 colon 100% | SNB-75 CNS 94.9% | SNB-19 CNS 97.2% | U251 CNS 96.1% | PC-3 prostate 95.1% | SK-MEL-5 melanoma 98.9% | LOX IMVI melanoma 96.1% | SK-MEL-28 melanoma 105%

COc1cc(-c2csc(NC(=O)Nc3ccc(Cl)cc3)n2)cc(OC)c1OC
inactive: HCT-15 colon 20.1% | HT29 colon 36.1% | SNB-75 CNS 36.5% | SNB-19 CNS 24.3% | U251 CNS 25.4% | LOX IMVI melanoma 24.7% | SK-MEL-28 melanoma 41.1%
active: PC-3 prostate 3.63% | SK-MEL-5 melanoma -37.8%

Nc1cc(N)c(S(=O)(=O)O)cc1N=Nc1cc([N+](=O)[O-])ccc1O
inactive: HCT-15 colon 104% | HT29 colon 102% | SNB-75 CNS 88.7% | SNB-19 CNS 98.8% | U251 CNS 100% | PC-3 prostate 87.1% | SK-MEL-5 melanoma 105% | LOX IMVI melanoma 93.4% | SK-MEL-28 melanoma 102%
